This is an account of results in the OligoGym collection.
Note: reference of the scale not given here.

The target of the first assay is SLMAP. As to the kind of experiment: pooled miR-30 sensor sort-seq; sequence = guide strand. To be noted: shRNA.
Regarding TTTGTTTACTTGTTCTAGCTAG, the sensor-assay potency score (higher = more potent) was 0.257. Still for that read-out and setting: the same measure for ATACTCTTTCTGCACATCCTTT: -0.952. On to TAACTTTCCGTGTATTCTCTGT, for which the sensor-assay potency score (higher = more potent) was -0.472.

In the case of TTGAAGATAAAACTTGCCCGTC, the sensor-assay potency score (higher = more potent) was 0.116. Take TAAGAGTCTATCTTCATCTATT: the sensor-assay potency score (higher = more potent) was -0.538. On the same count and under the same terms, as for TTCACTGTCCTTCTCCTCCCGG, the figure is -0.623; as for TAATTCTCTTAATTCTTCCTGA, 0.412. Same read-out and setting: the same measure for TTCATCTCTAGTACTTGTGATT: -0.717.

A further assay addresses SMAD4. The assay is described as above. The settings on record: shRNA.
In the case of TTACTTGTTGGTGTATTCGTAA, the sensor-assay potency score (higher = more potent) is -0.078. In turn, TTAGGTAGAGTGACGCTGCTTT came in with a sensor-assay potency score (higher = more potent) of 0.626. Same read-out and setting: the same measure for TAGAATGATATACATATCGATG: -1.35; for TTTGAATTGAATGTCCTTCAGT: -0.388.

Regarding TTCTTAGCAACCAACCTTGTGC, the sensor-assay potency score (higher = more potent) is -0.338. The same measure, in the same setting: the same measure for TTACAATACATTATTAACTTAC: -0.987; for TTGTATTTTGTAGTCCACCATC: -1.39.

Regarding TTAACTTTGAGAACTTCTCTGC, the sensor-assay potency score (higher = more potent) worked out at 0.783. On the same count and under the same terms, the same measure for TAACTCTGTACAAAGACCGCGT: 0.679.

TTCCAGGTGATACAACTCGTTC: the sensor-assay potency score (higher = more potent) was -1.63. Same read-out and setting: as for TACATTCCAACTGCACACCTTT, the figure is -0.752; as for TTAGCAACCAACCTTGTGCCTA, -0.621.

The next assay has as its target SMC2. The description is as above. To be noted: shRNA.
Turning to TTTGATTCTCAGTTCATCCTGA, the sensor-assay potency score (higher = more potent) was found to be 0.766.

Turning to TTCTGGTTTATATTCAACCAAG, the sensor-assay potency score (higher = more potent) was -1.67.

Consider TTGTTTATTCTTTAATTCCTGT, for which the sensor-assay potency score (higher = more potent) was -0.411. The same measure, in the same setting: as for TACTTTGGTATCTTCAGCCAGC, the figure is -0.418; as for TCTACCACCAATAACCACCTGC, 0.664. For the sequence TAATTCTTCTTGTTGCTTGTGA, the sensor-assay potency score (higher = more potent) worked out at 0.551. Same read-out and setting: as for TTGCATTGTTGAACATACCTTC, the figure is 0.529; as for TTTTTGTATTCATACATCCTGG, -0.581; as for TTCTAGAGCTTCTTGATCCTTC, 0.175.

Regarding TTCTATTCCAGTTCTTCTCTGG, the sensor-assay potency score (higher = more potent) turned out to be 0.3.

As to TTGAGTTCTTGAAACTTGGTTA, the sensor-assay potency score (higher = more potent) is 0.137. Same read-out and setting: as for TTCATTTACAGCTTCAAGCTGT, the figure is 0.444.

Another assay has as its target SMC5. The assay is described as above. To be noted: shRNA.
On to TTCATTGTCTTTGTGCTCCAGA, for which the sensor-assay potency score (higher = more potent) is 0.694. Still for that read-out and setting: as for TTTCCTTTCTATAACATCTTGC, the figure is 0.304; as for TTCTCTTTTTGTATATTCCTGA, -0.0732; as for TTGATCTAGTTCAACTTTCTTT, -0.0143. On the same count and under the same terms, as for TAAATCTAAATGTCGCTTCCGT, the figure is 0.849; as for TTCTATAACATCTTGCTTCTGT, 0.581; as for TTATCTTTCATATTGATCGTGA, 0.464. On the same count and under the same terms, as for TTCTGCAATAATCTCTGTCTAT, the figure is -1.01.
